Laboratory results reported in PMC6212790, “How bacterial xenogeneic silencer rok distinguishes foreign from self DNA in its resident genome”.
The full ranking holds about 33,000 sequences; the median of “e-score” is about -0.037, and the highest 2% start at about 0.34. Only a selection was taken, and the highest values are over-represented in it overall.

Target: T1, GST-Rok (full length) (Bacillus subtilis subsp. subtilis str. …, UniProt O34857 1-191)
T1 sequence: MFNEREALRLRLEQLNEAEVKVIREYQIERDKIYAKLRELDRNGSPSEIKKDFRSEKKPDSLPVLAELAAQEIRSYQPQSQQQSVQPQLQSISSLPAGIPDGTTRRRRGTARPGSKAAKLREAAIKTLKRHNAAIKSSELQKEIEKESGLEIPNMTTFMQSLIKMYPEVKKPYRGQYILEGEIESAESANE
Assay: protein binding microarray; Rok is a gene silencer of Bacillus subtilis; high values mean tight binding
Settings: protein: recombinant; tags: GST (pTH5325, pDEST15-Magic modified); dsDNA, one strand shown
How it was run: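 Each has a 25-mer constant primer and a 35-mer variable part from a de Bruijn sequence of order 10, covering every non-palindromic 8-mer at least 32 times (palindromic 16). Preference for each 8-mer is given as a rank-based, unitless enrichment score (E-score). Its range runs from 0.5 (most favored) to −0.5 (most disfavored).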

Row | Sequence | binding signal
1 | CCGTACAA | 0.188 E-score
2 | ACGATATA | 0.298 E-score
3 | AGTAGGAA | 0.231 E-score
4 | TGCTAGAA | 0.387 E-score
5 | GCTACTAC | 0.198 E-score
6 | GATCTACA | 0.369 E-score
7 | CCGTACCG | -0.185 E-score
8 | CAATTATA | 0.363 E-score
9 | ACCGATAT | 0.338 E-score
10 | ACATATAA | 0.329 E-score
11 | TAGTACTA | 0.44 E-score
12 | CTAGCGTC | -0.0555 E-score
13 | GACTAATA | 0.225 E-score
14 | ATATTATC | 0.319 E-score
15 | AGTTGTGC | 0.157 E-score
16 | AAAGAACA | -0.199 E-score
17 | GCAGTCTA | 0.0175 E-score
18 | ACACTACA | 0.276 E-score
19 | ACTAATCA | 0.154 E-score
20 | CCTCTAAC | -0.0188 E-score
21 | AGCGTCTA | 0.0457 E-score
22 | AATATTAA | 0.334 E-score

Row | Sequence | binding signal
23 | AAATACTG | 0.327 E-score
24 | CAAATTAG | 0.21 E-score
25 | CACAAATG | -0.0865 E-score
26 | CGTACTAG | 0.0856 E-score
27 | TAATAGTA | 0.401 E-score
28 | CGTATCGA | 0.0045 E-score
29 | CAACTAGA | 0.247 E-score
30 | ATAATTAC | 0.385 E-score
31 | ATTATATG | 0.269 E-score
32 | AAATTAAA | 0.166 E-score
33 | TCTACTAA | 0.353 E-score
34 | AGACCAAT | -0.0485 E-score
35 | AGACAACG | -0.0674 E-score
36 | ACCTTCAG | -0.119 E-score
37 | CACTAGTG | 0.0643 E-score
38 | AACTACTT | 0.418 E-score
39 | AAACTCCA | -0.0432 E-score
40 | CCAAACTC | -0.0373 E-score
41 | AAAATAAT | 0.246 E-score
42 | ATGTATAC | 0.347 E-score
43 | ACACTACT | 0.236 E-score
44 | GGTCGGGA | -0.156 E-score

Row | Sequence | binding signal
45 | ACTTGTAA | 0.168 E-score
46 | ACGCAAAC | 0.106 E-score
47 | ACTACTTA | 0.432 E-score
48 | ACAAGTAA | 0.185 E-score
49 | ACGGTTGC | -0.00987 E-score
50 | CGTAGGCC | -0.17 E-score
51 | TGCTACCA | 0.152 E-score
52 | GTTATGAA | 0.155 E-score
53 | AAGCCGAA | 0.00167 E-score
54 | CCTATTAC | 0.285 E-score
55 | TAATTCTA | 0.345 E-score
56 | GCTAGTCA | -0.0821 E-score
57 | CAGAAGCG | -0.142 E-score
58 | TACGAGAA | 0.113 E-score
59 | CGGACTCA | -0.0715 E-score
60 | CGTCTCTA | -0.15 E-score
61 | TAGTTTGA | 0.347 E-score
62 | AACGACGA | 0.183 E-score
63 | ATTAAGTA | 0.347 E-score
64 | ATTTACTG | 0.287 E-score
65 | AGATGCAA | -0.00215 E-score
66 | AATAGCTA | 0.358 E-score

Row | Sequence | binding signal
67 | AAATACAC | 0.216 E-score
68 | CACATACA | 0.167 E-score
69 | AGTACTAT | 0.388 E-score
70 | GCATTAGA | 0.129 E-score
71 | AACGAATT | 0.325 E-score
72 | AGTAATTA | 0.381 E-score
73 | GTACCAGA | -0.0447 E-score
74 | GGAATCAA | 0.103 E-score
75 | CGTAGAAC | 0.0102 E-score
76 | GAATAGTA | 0.285 E-score
77 | GCATGGGC | -0.196 E-score
78 | ATTTACTA | 0.459 E-score
79 | TGTACTAA | 0.0689 E-score
80 | GAAATCTC | 0.209 E-score
81 | GATATGTA | 0.296 E-score
82 | CAGTACTG | 0.0294 E-score
83 | ACAGTAAC | 0.293 E-score
84 | ACATATTC | 0.27 E-score
85 | GTTGGCGA | -0.0273 E-score
86 | ACTTCACT | 0.0809 E-score
87 | GAATCTCC | 0.00693 E-score
